Where “and” joins values, the source holds several entries; their conditions need not be identical. Identical values can stand only once. Out of some 5,500 compounds screened, about 2,000 (36%) were called active. Another 18% or so got no clear call; they are omitted. No stated cut-off is given here; in the data, active means normalized growth mostly below about 0.91 (no sharp cut-off); inconclusive means no clear call, values can overlap the other calls; inactive means mostly above about 0.92. The list shows a part of the results.
Experiment: chemical genetic growth profiling, strain panel (AID 1159580);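 further: tested at 20 µM; growth read once vehicle control cultures reached saturation at 30 °C; 1 = growth at the plate median or of vehicle wells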
Details: S. cerevisiae deletion strains, growth OD

Measured: normalized growth

COc1cc2c(cc1OC)C1(O)C(=O)c3ccc(O)c(C(=O)O)c3OC1CO2 (configuration not stated)
inactive: locus YAL021C, strain ccr4, stronger effect = lower value 1 | locus YAL026C, strain drs2, stronger effect = lower value 0.988 | locus YAL030W, strain snc1, stronger effect = lower value 1 | locus YBL061C, strain skt5, stronger effect = lower value 0.995 | locus YBR009C, strain hhf1, stronger effect = lower value 0.998 | locus YBR021W, strain FUR4, stronger effect = lower value 1.06 | locus YBR023C, strain chs3, stronger effect = lower value 1.01 | locus YBR171W, strain sec66, stronger effect = lower value 0.996 | locus YBR229C, strain ROT2, stronger effect = lower value 1.01 | locus YBR231C, strain swc5, stronger effect = lower value 1.01 | locus YBR279W, strain paf1, stronger effect = lower value 0.985 | locus YCL011C, strain gbp2, stronger effect = lower value 0.991 | locus YCL016C, strain dcc1, stronger effect = lower value 0.98 | locus YCL029C, strain bik1, stronger effect = lower value 0.985 | locus YCL069W, strain vba3, stronger effect = lower value 1 | locus YCR088W, strain abp1, stronger effect = lower value 0.996 | locus YDL005C, strain med2, stronger effect = lower value 1.01 | locus YDL035C, strain GPR1, stronger effect = lower value 1.05 | locus YDL040C, strain nat1, stronger effect = lower value 0.998 | locus YDL074C, strain BRE1, stronger effect = lower value 1.05 | locus YDL101C, strain DUN1, stronger effect = lower value 0.991 | locus YDL185W, strain tfp1, stronger effect = lower value 0.954 | locus YDL192W, strain arf1, stronger effect = lower value 1.02 | locus YDR001C, strain nth1, stronger effect = lower value 0.987 | locus YDR069C, strain doa4, stronger effect = lower value 0.991 | locus YDR101C, strain arx1, stronger effect = lower value 1.05 | locus YDR137W, strain rgp1, stronger effect = lower value 0.973 | locus YDR159W, strain sac3, stronger effect = lower value 1 | locus YDR162C, strain NBP2, stronger effect = lower value 0.993 | locus YDR195W, strain ref2 0.955 | locus YDR297W, strain sur2, stronger effect = lower value 1 | locus YDR318W, strain mcm21, stronger effect = lower value 0.986 | locus YDR334W, strain swr1, stronger effect = lower value 0.978 | locus YDR335W, strain msn5, stronger effect = lower value 1.01 | locus YDR388W, stronger effect = lower value 0.977 | locus YDR392W, strain spt3, stronger effect = lower value 0.974 | locus YDR502C, strain sam2, stronger effect = lower value 0.983 | locus YEL003W, strain gim4, stronger effect = lower value 0.998 | locus YEL037C, strain rad23, stronger effect = lower value 0.987 | locus YEL061C, strain CIN8 (second series), stronger effect = lower value 0.989 | locus YEL061C, strain CIN8, stronger effect = lower value 0.998 | locus YER015W, strain faa2, stronger effect = lower value 0.989 | locus YER016W, strain bim1, stronger effect = lower value 0.991 | locus YER110C, stronger effect = lower value 0.979 | locus YER111C, strain swi4, stronger effect = lower value 0.98 | locus YER155C, strain BEM2 (second series), stronger effect = lower value 0.994 | locus YER155C, strain BEM2, stronger effect = lower value 0.99 | locus YER167W, strain BCK2, stronger effect = lower value 1.04 | locus YFR010W, strain ubp6, stronger effect = lower value 1 | locus YGL078C, strain dbp3, stronger effect = lower value 0.981 | locus YGL086W, strain mad1, stronger effect = lower value 1.02 | locus YGL167C, strain pmr1, stronger effect = lower value 0.998 | locus YGL173C, strain kem1, stronger effect = lower value 0.994 | locus YGL227W, strain vid30, stronger effect = lower value 0.991 | locus YGL240W, strain doc1, stronger effect = lower value 1.01 | locus YGL248W, strain PDE1, stronger effect = lower value 1.02 | locus YGL253W, strain hxk2, stronger effect = lower value 0.999 | locus YGR078C, strain PAC10, stronger effect = lower value 0.991 | locus YGR135W, strain pre9, stronger effect = lower value 0.98 | locus YGR252W, strain gcn5, stronger effect = lower value 1.09 | locus YHR013C, strain ard1, stronger effect = lower value 0.972 | locus YHR027C, strain rpn1, stronger effect = lower value 0.991 | locus YHR030C, strain SLT2, stronger effect = lower value 0.99 | locus YHR079C, strain IRE1 (second series), stronger effect = lower value 0.99 | locus YHR079C, strain IRE1, stronger effect = lower value 0.983 | locus YHR094C, strain hxt1, stronger effect = lower value 0.982 | locus YHR129C, strain ARP1, stronger effect = lower value 1 | locus YHR142W, strain chs7, stronger effect = lower value 0.98 | locus YHR200W, strain rpn10, stronger effect = lower value 0.995 | locus YIL066C, strain RNR3, stronger effect = lower value 1.02 | locus YIL073C, strain SPO22, stronger effect = lower value 0.932 | locus YIL125W, strain kgd1, stronger effect = lower value 0.985 | locus YIR030C, strain dcg1, stronger effect = lower value 0.997 | locus YJL092W, strain hpr5, stronger effect = lower value 1.02 | locus YJL095W, strain BCK1 (second series), stronger effect = lower value 0.989 | locus YJL095W, strain BCK1, stronger effect = lower value 0.99 and 0.98 | locus YJL115W, strain asf1, stronger effect = lower value 0.986 | locus YJL129C, strain trk1, stronger effect = lower value 0.972 | locus YJL134W, strain LCB3, stronger effect = lower value 0.986 | locus YJL154C, strain vps35, stronger effect = lower value 0.995 | locus YJL164C, strain tpk1, stronger effect = lower value 0.998 | locus YJL166W, strain qcr8, stronger effect = lower value 0.997 | locus YJL168C, strain set2, stronger effect = lower value 0.989 | locus YJL187C, strain SWE1 (second series), stronger effect = lower value 0.989 | locus YJL187C, strain SWE1, stronger effect = lower value 0.999 | locus YJR043C, strain POL32, stronger effect = lower value 1.08 | locus YJR066W, strain TOR1, stronger effect = lower value 0.9
